# Screening results deposited in PubChem by National Center for Advancing Translational Sciences (NCATS).
# Sm TGR block = blocks Schistosoma mansoni thioredoxin glutathione reductase; 360,000 compounds, 3% hits; purified TGR, DTNB reduction, TNB absorbance 405 nm; Q962Y6; AID 485364; Potency, µM (top dose mostly 114 µM), most hits filed as inhibitors; also: nearly all actives have a fitted effect of over 60% in size
#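 TGR 20 nM + NADPH 100 uM (dispensed conc.), cpd preinc 15 min RT; start with NADPH (500 uM addition) then DTNB (15 mM addition). Kinetic TNB absorbance, 405 nm filter. Four-parameter Hill fit across titration.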
# FMDV antiviral = foot and mouth disease virus antiviral activity | FMDV antiviral cell-based qHTS | Potency, µM (titrated, usually from 57.9 µM), usual class: inhibitors | 410,000 compounds, 1.2% hits; calls by dose curve; tested in HEK293T cells; also: read-out not given here; nearly all actives have a fitted effect of over 45% in size
# VACV Venus inh = vaccinia inhibition (Venus reporter); Vaccinia virus Venus reporter expression, fluorescence; Potency, µM (titrated, usually from 36.5 µM), actives largely listed as inhibitors; 330,000 compounds, 0.46% hits; calls by dose curve; tested in A549 cells; also: nearly all actives have a fitted effect of over 30% in size
# MARV entry inh = inhibitors of Marburg virus binding or cell entry; Potency, µM (doses to about 37.8 µM), most hits filed as inhibitors; 300,000 compounds, 1.8% hits; Marburg virus pseudotyped entry inhibition, cell reporter; calls by dose curve; tested in HEK293 cells
# Vaccinia mCherry = vaccinia inhibition (mCherry reporter); Potency, µM (highest dose often 36.5 µM), usual class: inhibitors; Vaccinia virus mCherry reporter infection, fluorescence; 310,000 compounds, 0.63% hits; AID 720579; calls by dose curve; tested in A549 cells; also: nearly all actives have a fitted effect of over 35% in size
# Lassa entry inh = blocks Lassa virus binding to or entry into cells; Lassa virus pseudotype entry inhibition, cell reporter; AID 540256; 300,000 compounds, 1.2% hits; Potency, µM (titrated, usually from 37.9 µM), hits mostly inhibitors; calls by dose curve; tested in HEK293 cells; also: nearly all actives have a fitted effect of over 50% in size
# HeLa G2M arrest = HeLa G2/M cell cycle arrest induction | shares compounds with MARV entry inh | HeLa cell cycle G2/M arrest, Hoechst DNA content imaging | Potency, µM, most hits filed as inhibitors | 25 compounds, 60% hits
# WI-38 tox = toxic to WI-38 fibroblasts in PNC inhibitor counter-screen | shares compounds with MARV entry inh | WI-38 normal lung fibroblasts, ATPLite luminescence ATP viability, 24 h | Potency, µM (titrated, usually from 46.1 µM), most hits filed as inhibitors | 120 tested, under 10 active
# PNC inh conf = confirmation of perinucleolar compartment assembly inhibitors. shares compounds with MARV entry inh. PC3M PTB-GFP, PNC prevalence imaging, 16 h. Potency, µM (top dose mostly 46.1 µM), most hits filed as inhibitors. 120 compounds, 50% hits. AID 2730
# PC3M caspase = PC3M caspase 3/7 activation by PNC inhibitor hits. shares compounds with MARV entry inh. PC3M-GFP caspase 3/7 activation, luminescence, 24 h. activity change, positive = activation, % at 46.1 µM. AID 2731. 120 tested, under 10 active
# Numbers stand for hits; i = inactive; ? = inconclusive; nt = not tested or not shown; [ ] = remark or other dose. An excerpt weighted towards active compounds, which were near 5.4% of everything screened. Unless noted, calls follow the shape of the dose curve; as a rule, active = well fitted curve in the direction sought with a large enough effect; inconclusive = small, poorly fitted or top-dose-only effect, or another doubt; inactive = no such curve, though single readings can be large; an effect the other way counts as inactive or inconclusive.
SMILES,Sm TGR block,FMDV antiviral,VACV Venus inh,MARV entry inh,Vaccinia mCherry,Lassa entry inh,WI-38 tox,PNC inh conf,PC3M caspase,others
CC1(C)CC(=O)C(C=NCCN2CCN(C(=O)Cc3ccccc3)CC2)=C(O)C1,i[11.4 µM],i,nt,i,nt,i,nt,nt,nt,
CCCNC1=C(N(C(C)=O)c2cccc(F)c2)C(=O)c2ccccc2C1=O,i,28.2µM,12.6µM,?,14.1µM,?,i,?,?,
Cc1ccccc1NC(=O)c1ccc(F)c(S(=O)(=O)N(C)Cc2ccccc2)c1,i,?,i,nt,?,i,nt,nt,nt,
O=c1[nH]c(=O)n([C@H]2C[C@H](O)[C@@H](CO)O2)cc1Br,i,i,i,i,i,i,nt,nt,nt,HeLa G2M arrest=?
CN(C)S(=O)(=O)c1ccc2c(c1)/C(=C/c1cc3c([nH]1)CCCC3)C(=O)N2,50.1µM,i,i,?,i,?,nt,nt,nt,HeLa G2M arrest=?
CCC1CN(CCNC(=O)c2cccc(C(=O)OC)c2)Cc2cc(OC)ccc2O1 (configuration not stated),nt,i,i,nt,i,nt,nt,nt,nt,
CCC(=NCc1cc(OC)cc(OC)c1)c1c(O)n(C)c(=O)n(C)c1=O,i,?,nt,20.6µM,nt,?,i,?,i,
N=c1c2c(-c3ccccc3)c(-c3ccccc3)n(Cc3ccco3)c2ncn1CCCn1ccnc1,i,?,?,3.55µM,i,11.2µM,i,25.1µM,i,
COc1ccc2nc3sc(C(=O)NCCCN4CCc5ccccc5C4)cc3cc2c1,i,i,i,?,?,?,?,i,i,
CCN1C(=O)c2cccc3c(S(=O)(=O)N(C(=O)c4ccncc4)c4ccc(OC)cc4)ccc1c23,i,i,i,?,i,?,i,i,i,
O=C(Nc1cccnc1)c1cccs1,i,i,nt,?,nt,?,i,8.91µM,i,
Cc1ccccc1N1C(=O)C[C@@H](Sc2nnc(-c3ccccc3)o2)C1=O,nt,nt,nt,i,nt,nt,nt,nt,nt,
O=C(NC(CSCc1ccccc1)C(=O)N/N=C/c1ccc(O)cc1O)c1ccc([N+](=O)[O-])cc1 (configuration not stated),i,i,nt,4.61µM,nt,9.2µM,i,?,i,
CSc1nc(-c2ccco2)nn1C(=O)c1ccco1,?,i,nt,i,nt,i,nt,nt,nt,
Nc1cccc(-c2nc3ccc(N)cc3s2)c1,i,?,i,11.2µM,?,?,28.2µM,5.01µM,i,
Cc1cccc(NC2=C/C(=N/S(=O)(=O)c3cccs3)c3ccccc3C2=O)c1,i,?,i,?,i,3.16µM,?,14.1µM,?,
Cc1ccc(C(O)(C(=O)NNC(=O)CN2CCN(C)CC2)c2ccc(C)cc2)cc1,i,i,i,?,i,i,i,i,i,
Cc1c(C(=O)Nc2nc(-c3ccc(F)cc3)ns2)oc2ccc(Cl)cc12,i,i,i,i,i,i,nt,nt,nt,
COc1cc2oc3ccc(C#Cc4ccccn4)cc3c(=O)c2cc1OC,nt,i,i,nt,i,nt,nt,nt,nt,
Cc1ccc(Cn2cc(C(=O)c3ccc4c(c3)OCO4)c(=O)c3cc(C)ccc32)cc1,i,i,i,i,i,?,nt,nt,nt,
CCN(CC)C(=S)SSC(=S)N(CC)CC,i,i,i,3.55µM,i,2.91µM,?,?,i,
CC(=O)/C(C#N)=C1\NC(=O)C(Cc2ccc(C)c(C)c2)S1 (configuration not stated),i,i,i,0.411µM,15.8µM,1.3µM,i,7.94µM,i,
CC1c2cccn2CCN1S(=O)(=O)c1ccc(F)cc1 (configuration not stated),?,i,nt,nt,nt,nt,nt,nt,nt,
Cc1cnc(-n2ncc(C(=O)N(C)CC3COCCO3)c2C2CC2)nc1-c1cccs1 (configuration not stated),nt,i,i,nt,i,nt,nt,nt,nt,
CC(/C=C/c1ccccc1)=N/NC(=O)c1cc([N+](=O)[O-])cc([N+](=O)[O-])c1,i,i,i,?,i,?,i,?,i,
O=C(O)CCCn1cc(NC(=O)COc2ccc(F)cc2F)cn1,i,i,i,i,i,i,nt,nt,nt,
CNS(=O)(=O)c1cccc(C(=O)Nc2cccc(Cl)c2)c1,i,i,i,i,i,i,i,?,i,
CC(C)Cc1nn2c(=O)cc(COC(=O)c3ccc(NC(=O)CCc4ccccc4)cc3)nc2s1,i,i,i,nt,i,?,nt,nt,nt,
CCOC(=O)Nc1c[n+](N2CCOCC2)no1,nt,nt,nt,i,nt,nt,nt,nt,nt,
O=c1[nH]c(=S)[nH]c2nc[nH]c12,nt,nt,i,nt,i,nt,nt,nt,nt,
